In PubChem BioAssay (Tox21):
Results filed as inconclusive are left out. Activity calls are given as the source filed them. Unless noted, calls follow the shape of the dose curve; as a rule, active = well fitted curve in the direction sought with a large enough effect in the repeat runs; inconclusive = weak or mixed curves; inactive = no such curve, though single readings can be large; an effect the other way counts as inactive or inconclusive.

How the values were obtained:
[1] = qHTS RealTime-Glo MT Cell Viability Assay in HEK293 cells - 0 hour (AID 1224880); also: top concentration of the series differs between compounds; nearly all actives have a fitted effect of over 45% in size
Summary of the method: (§1)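 Tox21 screen in HEK293 using RealTime-Glo MT chemistry, with cells and reagent co-dispensed. Luminescence proportional to viable cell number was captured at intervals during 40 h compound exposure at 37 C.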

[2] = A CellTox Green Cytotoxicity Assay to monitor cytotoxicity in HEK293 cells - 32 hour (AID 1224881); also: nearly all actives have a fitted effect of over 40% in size
Summary of the method: (§2)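 Seeding of HEK293 cells together with cytotoxicity dye preceded a 5 h incubation at 37 C/5% CO2. Test compounds in DMSO were then added and fluorescence monitored across 40 h.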

[3] = A CellTox Green Cytotoxicity Assay to monitor cytotoxicity in HepG2 cells - 0 hour (AID 1224882); also: nearly all actives have a fitted effect of over 35% in size
Summary of the method: (§3)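 Nonlytic assay: viable cells exclude the dye, so fluorescence scales with cell death. HepG2 at 600 cells/well, compounds added after 5 h, signal read across 40 h.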

[4] = A CellTox Green Cytotoxicity Assay to monitor cytotoxicity in HepG2 cells - 32 hour (AID 1224883); also: nearly all actives have a fitted effect of over 50% in size
Summary of the method: as §3

[5] = A CellTox Green Cytotoxicity Assay to monitor cytotoxicity in HEK293 cells - 8 hour (AID 1224884); also: nearly all actives have a fitted effect of over 35% in size
Summary of the method: as §2

[6] = qHTS RealTime-Glo MT Cell Viability Assay in HepG2 cells - 16 hour (AID 1224885); also: nearly all actives have a fitted effect of over 50% in size
Summary of the method: (§4)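 Compound treatment began 5 h after plating HepG2 cells (600/well) with NanoLuc luciferase and prosubstrate. Plates stayed at 37 C for 40 h; luminescence was captured at six time points, 0 h through 40 h.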

[7] = qHTS RealTime-Glo MT Cell Viability Assay in HEK293 cells - 24 hour (AID 1224886); also: top concentration of the series differs between compounds; nearly all actives have a fitted effect of over 50% in size
Summary of the method: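 Quantitative high-throughput screen of the Tox21 10K library in HEK293: cells and RealTime-Glo reagents plated together, compound added at 5 h, luminescence monitored through 40 h at 37 C.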

[8] = qHTS RealTime-Glo MT Cell Viability Assay in HEK293 cells - 8 hour (AID 1224887); also: top concentration of the series differs between compounds; nearly all actives have a fitted effect of over 50% in size
Summary of the method: as §1

[9] = qHTS RealTime-Glo MT Cell Viability Assay in HepG2 cells - 0 hour (AID 1224889); also: nearly all actives have a fitted effect of over 50% in size
Summary of the method: as §4

[10] = A CellTox Green Cytotoxicity Assay to monitor cytotoxicity in HepG2 cells - 8 hour (AID 1224890); also: nearly all actives have a fitted effect of over 45% in size
Summary of the method: as §3

[11] = qHTS assay to identify small molecule antagonists of the estrogen receptor alpha (ER-alpha) signaling pathway using the BG1 cell line in the presence of 0.1 nM 17-beta-estradiol - cell viability counter screen (AID 1259241); also: nearly all actives have a fitted effect of over 40% in size
Summary of the method: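 CellTiter-Fluor read (30 min, 37C) on ER-alpha/ERE-luc VM7Luc4E2 cells; 22 hr compound treatment; agonist 0.1 nM E2 final; same-well multiplex.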

[12] = qHTS assay to identify small molecule antagonists of the androgen receptor (AR) signaling pathway using the MDA cell line in the presence of 0.5 nM R1881 - cell viability counter screen (AID 1259242); also: nearly all actives have a fitted effect of over 45% in size
Summary of the method: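 R1881 at 0.5 nM final stimulated MDA-kb2 cells during 16 hr compound treatment at 37C. Cytotoxicity read: CellTiter-Fluor fluorescence after 30 min.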

[13] = molecular target: Estrogen receptor (Homo sapiens) (UniProt P03372); test: qHTS assay to identify small molecule antagonists of the estrogen receptor alpha (ER-alpha) signaling pathway using the BG1 cell line in the presence of 0.1 nM 17-beta-estradiol (AID 1259244); also: nearly all actives have a fitted effect of over 50% in size
Chain of Estrogen receptor (Homo sapiens) (P03372 whole entry, looked up): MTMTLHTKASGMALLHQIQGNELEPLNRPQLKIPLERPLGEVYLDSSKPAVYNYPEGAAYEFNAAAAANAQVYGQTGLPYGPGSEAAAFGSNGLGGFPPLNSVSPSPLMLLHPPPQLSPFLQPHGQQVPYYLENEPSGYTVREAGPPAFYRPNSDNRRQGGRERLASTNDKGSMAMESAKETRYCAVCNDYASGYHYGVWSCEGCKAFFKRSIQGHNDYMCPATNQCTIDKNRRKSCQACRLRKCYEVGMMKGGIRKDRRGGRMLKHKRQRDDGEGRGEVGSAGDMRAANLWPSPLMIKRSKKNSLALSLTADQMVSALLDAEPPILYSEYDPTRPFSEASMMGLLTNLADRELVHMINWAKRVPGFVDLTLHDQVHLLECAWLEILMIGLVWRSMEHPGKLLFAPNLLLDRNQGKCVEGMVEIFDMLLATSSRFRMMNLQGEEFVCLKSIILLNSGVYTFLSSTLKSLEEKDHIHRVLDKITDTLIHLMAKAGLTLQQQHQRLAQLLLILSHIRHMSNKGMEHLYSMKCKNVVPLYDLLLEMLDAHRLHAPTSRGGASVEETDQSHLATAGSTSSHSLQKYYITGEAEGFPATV
Summary of the method: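 VM7Luc4E2; 4xERE-luciferase; 0.1 nM E2 final; 22 h co-incubation, 37C; ONE-Glo luminescence after 30 min at room temperature.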

[14] = qHTS assay to identify small molecule HDAC inhibitors (AID 1259364);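 also: wild-type HCT-116 cells with endogenous class I/II HDAC activity; top concentration of the series differs between compounds; nearly all actives have a fitted effect of over 45% in size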
Summary of the method: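 Relative class I and II HDAC activity is taken from the luminogenic signal in HCT-116 cells, with compound exposure 2 hr and reagent development 30 min at room temperature.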

[15] = qHTS assay to identify small molecule HDAC inhibitors - cell viability counter screen (AID 1259365)
Summary of the method: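 To flag cytotoxic hits, 1,500 wild-type HCT-116 cells per well, plated the day before, receive test compounds for 2hr at 37 C before CellTiter-Glo reagent and a luminescence read.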

[16] = qHTS assay to identify small molecule agonists of the sonic hedgehog signaling (Shh) pathway - cell viability counter screen (AID 1259366); also: nearly all actives have a fitted effect of over 50% in size
Summary of the method: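 Fluorescence from CellTiter-Fluor reports live cells in this counter screen. NIH/3T3-derived Gli1-Luc reporter cells receive test compounds for 24hr at 37C; reagent goes in at 23hr.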

[17] = qHTS assay to identify small molecule antagonists of the sonic hedgehog signaling (Shh) pathway - cell viability counter screen (AID 1259367); also: nearly all actives have a fitted effect of over 55% in size
Summary of the method: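 Seed 3T3 Gli1-Luc cells at 2,000 per well; incubate 4 hr; add compound in DMSO, then conditioned medium; incubate at 37C with 5% CO2; add CellTiter-Fluor after 23 hr; read fluorescence 1 hr later.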

[18] = A CellTox Green Cytotoxicity Assay to monitor cytotoxicity in HEK293 cells - 16 hour (AID 1224888); also: nearly all actives have a fitted effect of over 35% in size
Summary of the method: as §2

[19] = molecular target: Androgen receptor (Homo sapiens) (UniProt P10275); test: qHTS assay to identify small molecule antagonists of the androgen receptor (AR) signaling pathway using the MDA cell line in the presence of 0.5 nM R1881 (AID 1259243); also: nearly all actives have a fitted effect of over 50% in size
Chain of Androgen receptor (Homo sapiens) (P10275 whole entry, looked up): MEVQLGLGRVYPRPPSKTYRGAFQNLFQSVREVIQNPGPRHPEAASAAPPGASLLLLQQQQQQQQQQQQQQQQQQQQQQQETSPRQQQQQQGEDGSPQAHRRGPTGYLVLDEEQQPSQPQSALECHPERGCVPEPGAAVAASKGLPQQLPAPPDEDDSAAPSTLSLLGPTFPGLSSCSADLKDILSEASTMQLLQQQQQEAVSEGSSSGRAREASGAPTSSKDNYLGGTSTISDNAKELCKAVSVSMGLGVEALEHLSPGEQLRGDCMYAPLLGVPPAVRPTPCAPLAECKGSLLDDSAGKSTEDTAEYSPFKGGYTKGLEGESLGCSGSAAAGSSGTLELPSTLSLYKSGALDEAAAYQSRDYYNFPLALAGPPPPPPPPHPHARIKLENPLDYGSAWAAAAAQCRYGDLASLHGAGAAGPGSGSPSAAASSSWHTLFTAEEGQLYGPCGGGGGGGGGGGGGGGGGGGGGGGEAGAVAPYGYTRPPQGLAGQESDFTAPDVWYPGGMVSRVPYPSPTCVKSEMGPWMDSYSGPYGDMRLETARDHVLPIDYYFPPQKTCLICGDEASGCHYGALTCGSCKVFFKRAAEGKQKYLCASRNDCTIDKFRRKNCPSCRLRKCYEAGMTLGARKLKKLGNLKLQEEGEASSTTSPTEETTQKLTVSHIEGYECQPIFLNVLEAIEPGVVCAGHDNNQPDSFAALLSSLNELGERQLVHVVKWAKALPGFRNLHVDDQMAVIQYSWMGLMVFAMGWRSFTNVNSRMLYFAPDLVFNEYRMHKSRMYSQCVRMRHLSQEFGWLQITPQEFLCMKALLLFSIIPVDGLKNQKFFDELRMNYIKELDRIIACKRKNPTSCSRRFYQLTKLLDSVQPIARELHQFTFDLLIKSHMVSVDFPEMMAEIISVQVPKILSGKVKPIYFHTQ
Summary of the method: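 We exposed MDA-kb2 cells to compounds under 0.5 nM R1881 stimulation for 16 hr at 37C and quantified MMTV-driven luciferase by luminescence.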

[20] = qHTS assay to identify small molecule phospholipidosis (PLD) inducers (AID 1259344; active = well fitted curve in the direction sought with a large enough effect; an effect the other way counts as inactive or inconclusive)
Summary of the method: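 Quantitative HTS in HepG2: compound plus LipidTOX Red dye for 24 h, paraformaldehyde fixation with Hoechst 33342, widefield high-content imaging; amiodarone as positive and DMSO as negative control.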

Measured: Potency

Cc1cccc(N)c1
not listed: [18] | [19] | [20]
inactive: all other assays above

CN(C)C(=O)Cl
not listed: [18] | [19] | [20]
inactive: all other assays above

CC(C)(C)C(=O)CCl
not listed: [2] | [15] | [20]
inactive: all other assays above

FC(F)(F)c1ccc(Cl)cc1
not listed: [18] | [19] | [20]
inactive: all other assays above

CNCC(O)c1ccc(O)cc1 (stereo not drawn)
not listed: [2] | [15] | [19]
inactive: all other assays above

C=CC(=O)OCC(CC)CCCC (stereo not drawn)
not listed: [13] | [18] | [19] | [20]
inactive: all other assays above

CCOP(=S)(OCC)Oc1cc(C)nc(C(C)C)n1
not listed: [13] | [18] | [19]
inactive: all other assays above

Oc1ccc(Cl)cc1
not listed: [13] | [15] | [18] | [19]
inactive: all other assays above

Cc1cccc(N)c1C
not listed: [18] | [19] | [20]
inactive: all other assays above

CC(C)CCCCCCOC(=O)c1ccccc1C(=O)OCCCCCCC(C)C
not listed: [2] | [15] | [20]
inactive: all other assays above

Cc1cccc(C)c1N
not listed: [15] | [18] | [19] | [20]
inactive: all other assays above

NNc1ccccc1
not listed: [13] | [15] | [18] | [19]
inactive: all other assays above

c1ccc2c(c1)CCCC2
not listed: [2] | [20]
inactive: all other assays above

Cc1ccc(N)cc1
not listed: [13] | [18] | [19] | [20]
inactive: all other assays above

OCCCCO
not listed: [13] | [18] | [19] | [20]
inactive: all other assays above

Nc1nc(N)nc(NC2CC2)n1
not listed: [13] | [15] | [18] | [19]
inactive: all other assays above

O=P1(NCCCl)OCCCN1CCCl (stereo not drawn)
not listed: [13] | [18] | [19]
inactive: all other assays above
